Results published in ChEMBL document CHEMBL1961873, “Compounds: GSK PKIS; Assays: Nanosyn kinase panel” (2012).

Key:
[1] = biological target: T1, Mitogen-activated protein kinase 12 (Homo sapiens) (UniProt P53778); conditions: at 1 µM;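 also: values are averaged p38gamma kinase inhibition readings, compounds tested at 1 µM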
T1 sequence (whole entry): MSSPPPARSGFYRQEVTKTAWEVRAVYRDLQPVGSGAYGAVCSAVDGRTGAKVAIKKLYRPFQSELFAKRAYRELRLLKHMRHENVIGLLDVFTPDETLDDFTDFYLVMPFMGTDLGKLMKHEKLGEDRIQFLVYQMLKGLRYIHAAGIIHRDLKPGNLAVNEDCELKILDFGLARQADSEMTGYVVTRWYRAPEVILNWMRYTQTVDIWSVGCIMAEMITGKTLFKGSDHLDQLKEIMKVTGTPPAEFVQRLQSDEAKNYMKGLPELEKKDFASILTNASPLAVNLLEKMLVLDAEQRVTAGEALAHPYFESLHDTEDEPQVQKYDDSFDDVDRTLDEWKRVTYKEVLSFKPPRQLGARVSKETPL

[2] = biological target: SRSF protein kinase 1 (Homo sapiens) (UniProt Q96SB4); conditions: at 0.1 µM
[3] = biological target: SRSF protein kinase 1 (Homo sapiens) (UniProt Q96SB4); conditions: at 1 µM
[4] = biological target: Phosphatidylinositol 4,5-bisphosphate 3-kinase catalytic subunit alpha isoform (Homo sapiens) (UniProt P42336); conditions: at 0.1 µM
[5] = biological target: Phosphatidylinositol 4,5-bisphosphate 3-kinase catalytic subunit alpha isoform (Homo sapiens) (UniProt P42336); conditions: at 1 µM
[6] = biological target: T2, Phosphatidylinositol 4,5-bisphosphate 3-kinase catalytic subunit delta isoform (Homo sapiens) (UniProt O00329); conditions: at 0.1 µM
T2 sequence (whole entry): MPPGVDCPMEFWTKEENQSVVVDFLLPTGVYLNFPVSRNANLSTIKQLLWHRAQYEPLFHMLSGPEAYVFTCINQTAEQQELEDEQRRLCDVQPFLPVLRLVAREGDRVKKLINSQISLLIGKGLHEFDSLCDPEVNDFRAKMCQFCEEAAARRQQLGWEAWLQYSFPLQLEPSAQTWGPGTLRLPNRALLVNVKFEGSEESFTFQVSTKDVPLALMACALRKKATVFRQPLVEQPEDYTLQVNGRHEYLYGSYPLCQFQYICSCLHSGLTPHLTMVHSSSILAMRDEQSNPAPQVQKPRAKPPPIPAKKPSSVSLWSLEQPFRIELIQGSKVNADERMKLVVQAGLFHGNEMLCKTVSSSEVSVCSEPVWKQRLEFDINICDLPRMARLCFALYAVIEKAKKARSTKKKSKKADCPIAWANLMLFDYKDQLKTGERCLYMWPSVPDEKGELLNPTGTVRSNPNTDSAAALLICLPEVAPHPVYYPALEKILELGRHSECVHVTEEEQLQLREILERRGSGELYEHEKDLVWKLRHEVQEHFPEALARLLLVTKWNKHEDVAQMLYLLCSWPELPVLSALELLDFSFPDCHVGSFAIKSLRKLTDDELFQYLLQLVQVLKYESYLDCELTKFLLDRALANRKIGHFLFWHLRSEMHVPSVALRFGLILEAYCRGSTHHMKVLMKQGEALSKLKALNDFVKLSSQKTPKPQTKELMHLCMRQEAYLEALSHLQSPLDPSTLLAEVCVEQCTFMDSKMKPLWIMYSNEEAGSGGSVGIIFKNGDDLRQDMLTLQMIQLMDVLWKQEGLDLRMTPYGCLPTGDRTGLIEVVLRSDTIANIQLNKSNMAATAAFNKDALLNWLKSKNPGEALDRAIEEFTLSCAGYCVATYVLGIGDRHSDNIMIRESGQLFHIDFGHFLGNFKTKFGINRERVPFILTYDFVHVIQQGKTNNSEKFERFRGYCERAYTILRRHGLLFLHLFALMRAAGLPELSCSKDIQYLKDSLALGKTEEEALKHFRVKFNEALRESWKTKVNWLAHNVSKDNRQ

[7] = biological target: T2, Phosphatidylinositol 4,5-bisphosphate 3-kinase catalytic subunit delta isoform (Homo sapiens); conditions: at 1 µM
[8] = biological target: Phosphatidylinositol 4-kinase beta (Homo sapiens) (UniProt Q9UBF8); conditions: at 0.1 µM
[9] = biological target: Phosphatidylinositol 4-kinase beta (Homo sapiens) (UniProt Q9UBF8); conditions: at 1 µM
[10] = biological target: Sphingosine kinase 1 (Homo sapiens) (UniProt Q9NYA1); conditions: at 0.1 µM
[11] = biological target: Sphingosine kinase 1 (Homo sapiens) (UniProt Q9NYA1); conditions: at 1 µM
[12] = biological target: T3, Sphingosine kinase 2 (Homo sapiens) (UniProt Q9NRA0); conditions: at 0.1 µM
T3 sequence (whole entry): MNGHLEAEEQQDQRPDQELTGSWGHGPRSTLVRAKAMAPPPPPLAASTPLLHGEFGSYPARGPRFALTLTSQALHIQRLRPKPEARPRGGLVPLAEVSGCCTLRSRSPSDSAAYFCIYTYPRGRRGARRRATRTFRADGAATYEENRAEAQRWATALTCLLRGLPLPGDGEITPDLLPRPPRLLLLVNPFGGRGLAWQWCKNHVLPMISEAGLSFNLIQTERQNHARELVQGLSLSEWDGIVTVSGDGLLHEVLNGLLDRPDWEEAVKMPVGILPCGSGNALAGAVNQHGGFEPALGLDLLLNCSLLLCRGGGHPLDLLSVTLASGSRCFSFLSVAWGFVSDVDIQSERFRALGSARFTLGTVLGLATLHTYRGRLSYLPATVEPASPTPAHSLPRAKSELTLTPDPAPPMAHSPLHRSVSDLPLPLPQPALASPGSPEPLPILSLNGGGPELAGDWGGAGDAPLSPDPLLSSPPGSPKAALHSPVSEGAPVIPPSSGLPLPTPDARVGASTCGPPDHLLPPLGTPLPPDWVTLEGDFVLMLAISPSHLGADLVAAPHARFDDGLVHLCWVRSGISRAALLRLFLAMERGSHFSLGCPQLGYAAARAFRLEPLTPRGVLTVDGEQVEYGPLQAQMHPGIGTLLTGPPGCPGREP

[13] = biological target: T3, Sphingosine kinase 2 (Homo sapiens); conditions: at 1 µM
[14] = biological target: Casein kinase II subunit alpha (Homo sapiens) (UniProt P68400); conditions: at 0.1 µM
[15] = biological target: Casein kinase II subunit alpha (Homo sapiens) (UniProt P68400); conditions: at 1 µM
[16] = biological target: T4, Inhibitor of nuclear factor kappa-B kinase subunit alpha (Homo sapiens) (UniProt O15111); conditions: at 0.1 µM
T4 sequence (whole entry): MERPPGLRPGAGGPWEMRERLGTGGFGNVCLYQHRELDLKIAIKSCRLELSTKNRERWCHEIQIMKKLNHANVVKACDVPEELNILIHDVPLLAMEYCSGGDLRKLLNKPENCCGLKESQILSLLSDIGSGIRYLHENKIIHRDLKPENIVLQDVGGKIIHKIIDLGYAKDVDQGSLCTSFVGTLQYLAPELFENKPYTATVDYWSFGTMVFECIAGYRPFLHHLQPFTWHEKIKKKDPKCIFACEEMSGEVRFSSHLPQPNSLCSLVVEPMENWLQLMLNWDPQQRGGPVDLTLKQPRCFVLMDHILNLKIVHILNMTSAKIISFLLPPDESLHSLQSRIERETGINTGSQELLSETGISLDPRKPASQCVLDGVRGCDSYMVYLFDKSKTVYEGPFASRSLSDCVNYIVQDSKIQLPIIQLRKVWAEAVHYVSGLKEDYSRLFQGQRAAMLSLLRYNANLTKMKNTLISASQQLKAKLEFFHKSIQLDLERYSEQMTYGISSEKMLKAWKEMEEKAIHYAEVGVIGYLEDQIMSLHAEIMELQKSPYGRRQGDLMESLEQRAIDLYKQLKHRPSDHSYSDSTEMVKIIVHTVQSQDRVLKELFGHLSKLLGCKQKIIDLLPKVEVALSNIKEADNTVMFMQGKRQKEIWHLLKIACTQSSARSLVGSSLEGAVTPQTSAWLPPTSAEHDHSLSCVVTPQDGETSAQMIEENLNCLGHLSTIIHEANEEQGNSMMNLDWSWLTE

[17] = biological target: T4, Inhibitor of nuclear factor kappa-B kinase subunit alpha (Homo sapiens); conditions: at 1 µM
[18] = biological target: T5, Inhibitor of nuclear factor kappa-B kinase subunit beta (Homo sapiens) (UniProt O14920); conditions: at 0.1 µM
T5 sequence (whole entry): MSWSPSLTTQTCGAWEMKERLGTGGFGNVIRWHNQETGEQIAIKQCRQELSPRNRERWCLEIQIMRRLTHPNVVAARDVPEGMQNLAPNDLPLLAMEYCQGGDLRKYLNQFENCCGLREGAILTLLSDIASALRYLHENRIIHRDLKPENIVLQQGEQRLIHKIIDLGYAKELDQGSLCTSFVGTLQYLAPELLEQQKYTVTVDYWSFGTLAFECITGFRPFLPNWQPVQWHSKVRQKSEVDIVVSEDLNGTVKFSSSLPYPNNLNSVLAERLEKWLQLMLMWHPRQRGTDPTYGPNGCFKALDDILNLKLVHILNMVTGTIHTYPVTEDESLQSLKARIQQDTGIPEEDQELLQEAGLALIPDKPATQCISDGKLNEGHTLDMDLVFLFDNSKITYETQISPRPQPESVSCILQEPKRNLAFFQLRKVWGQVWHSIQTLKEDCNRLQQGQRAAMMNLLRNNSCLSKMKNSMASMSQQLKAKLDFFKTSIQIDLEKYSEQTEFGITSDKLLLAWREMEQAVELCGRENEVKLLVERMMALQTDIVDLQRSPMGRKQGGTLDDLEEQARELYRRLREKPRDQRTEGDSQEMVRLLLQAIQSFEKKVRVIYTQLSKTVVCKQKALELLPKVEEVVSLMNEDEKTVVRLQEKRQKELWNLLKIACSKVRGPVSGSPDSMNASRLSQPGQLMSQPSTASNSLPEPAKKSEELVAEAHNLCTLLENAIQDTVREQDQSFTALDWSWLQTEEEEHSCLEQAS

[19] = biological target: T5, Inhibitor of nuclear factor kappa-B kinase subunit beta (Homo sapiens); conditions: at 1 µM
[20] = biological target: T6, Inhibitor of nuclear factor kappa-B kinase subunit epsilon (Homo sapiens) (UniProt Q14164); conditions: at 0.1 µM;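 also: mean inhibition of IKKε reported, from the GSK PKIS dataset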
T6 sequence (whole entry): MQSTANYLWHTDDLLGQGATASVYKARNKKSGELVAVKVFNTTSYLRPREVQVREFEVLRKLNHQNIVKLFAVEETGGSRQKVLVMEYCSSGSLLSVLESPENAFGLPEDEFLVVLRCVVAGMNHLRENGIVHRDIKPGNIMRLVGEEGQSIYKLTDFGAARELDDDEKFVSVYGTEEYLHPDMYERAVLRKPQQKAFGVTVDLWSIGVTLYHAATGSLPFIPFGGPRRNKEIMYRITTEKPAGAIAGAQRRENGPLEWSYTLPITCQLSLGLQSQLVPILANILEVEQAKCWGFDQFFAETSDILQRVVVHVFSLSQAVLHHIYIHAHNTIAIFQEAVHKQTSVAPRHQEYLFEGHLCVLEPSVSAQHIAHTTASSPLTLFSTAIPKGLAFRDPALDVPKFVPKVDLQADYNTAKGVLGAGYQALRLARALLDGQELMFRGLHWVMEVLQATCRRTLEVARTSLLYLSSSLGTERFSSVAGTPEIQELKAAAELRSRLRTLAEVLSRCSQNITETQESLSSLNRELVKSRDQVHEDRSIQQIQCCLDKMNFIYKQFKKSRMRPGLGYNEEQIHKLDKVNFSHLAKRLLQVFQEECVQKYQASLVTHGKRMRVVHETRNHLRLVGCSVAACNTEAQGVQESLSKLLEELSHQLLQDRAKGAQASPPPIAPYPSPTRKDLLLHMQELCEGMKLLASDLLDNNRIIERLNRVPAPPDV

Chain of Casein kinase II subunit alpha (Homo sapiens) (P68400 whole entry, looked up): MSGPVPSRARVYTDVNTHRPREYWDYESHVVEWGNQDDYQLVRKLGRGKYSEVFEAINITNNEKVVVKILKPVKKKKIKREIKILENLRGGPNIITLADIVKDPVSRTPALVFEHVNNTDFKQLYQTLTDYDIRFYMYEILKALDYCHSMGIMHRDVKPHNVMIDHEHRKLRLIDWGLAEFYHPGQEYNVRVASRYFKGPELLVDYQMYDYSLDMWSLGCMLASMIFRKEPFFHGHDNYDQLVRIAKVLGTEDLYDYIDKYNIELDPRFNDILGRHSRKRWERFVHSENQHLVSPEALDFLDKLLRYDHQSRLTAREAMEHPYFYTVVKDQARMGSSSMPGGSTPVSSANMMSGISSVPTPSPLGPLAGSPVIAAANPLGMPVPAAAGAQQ
Chain of SRSF protein kinase 1 (Homo sapiens) (Q96SB4 whole entry, canonical isoform): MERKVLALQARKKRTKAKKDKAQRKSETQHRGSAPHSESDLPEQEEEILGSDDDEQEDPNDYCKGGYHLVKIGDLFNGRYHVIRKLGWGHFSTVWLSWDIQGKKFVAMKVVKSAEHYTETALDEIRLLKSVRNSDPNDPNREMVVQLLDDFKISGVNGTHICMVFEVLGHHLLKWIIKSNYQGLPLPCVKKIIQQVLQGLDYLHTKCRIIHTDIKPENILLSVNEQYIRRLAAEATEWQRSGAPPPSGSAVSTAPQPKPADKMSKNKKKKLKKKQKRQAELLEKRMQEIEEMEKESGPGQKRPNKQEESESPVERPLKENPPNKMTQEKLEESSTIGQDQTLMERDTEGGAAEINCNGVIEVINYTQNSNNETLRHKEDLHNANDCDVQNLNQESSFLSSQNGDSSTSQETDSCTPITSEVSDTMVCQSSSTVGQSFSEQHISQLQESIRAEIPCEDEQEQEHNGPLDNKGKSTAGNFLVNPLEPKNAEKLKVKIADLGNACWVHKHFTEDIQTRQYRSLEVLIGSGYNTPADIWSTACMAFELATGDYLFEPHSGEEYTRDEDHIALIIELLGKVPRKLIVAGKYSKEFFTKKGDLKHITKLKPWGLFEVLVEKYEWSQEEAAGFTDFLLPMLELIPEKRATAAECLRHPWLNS
Chain of Phosphatidylinositol 4-kinase beta (Homo sapiens) (Q9UBF8 2-816 limits assumed): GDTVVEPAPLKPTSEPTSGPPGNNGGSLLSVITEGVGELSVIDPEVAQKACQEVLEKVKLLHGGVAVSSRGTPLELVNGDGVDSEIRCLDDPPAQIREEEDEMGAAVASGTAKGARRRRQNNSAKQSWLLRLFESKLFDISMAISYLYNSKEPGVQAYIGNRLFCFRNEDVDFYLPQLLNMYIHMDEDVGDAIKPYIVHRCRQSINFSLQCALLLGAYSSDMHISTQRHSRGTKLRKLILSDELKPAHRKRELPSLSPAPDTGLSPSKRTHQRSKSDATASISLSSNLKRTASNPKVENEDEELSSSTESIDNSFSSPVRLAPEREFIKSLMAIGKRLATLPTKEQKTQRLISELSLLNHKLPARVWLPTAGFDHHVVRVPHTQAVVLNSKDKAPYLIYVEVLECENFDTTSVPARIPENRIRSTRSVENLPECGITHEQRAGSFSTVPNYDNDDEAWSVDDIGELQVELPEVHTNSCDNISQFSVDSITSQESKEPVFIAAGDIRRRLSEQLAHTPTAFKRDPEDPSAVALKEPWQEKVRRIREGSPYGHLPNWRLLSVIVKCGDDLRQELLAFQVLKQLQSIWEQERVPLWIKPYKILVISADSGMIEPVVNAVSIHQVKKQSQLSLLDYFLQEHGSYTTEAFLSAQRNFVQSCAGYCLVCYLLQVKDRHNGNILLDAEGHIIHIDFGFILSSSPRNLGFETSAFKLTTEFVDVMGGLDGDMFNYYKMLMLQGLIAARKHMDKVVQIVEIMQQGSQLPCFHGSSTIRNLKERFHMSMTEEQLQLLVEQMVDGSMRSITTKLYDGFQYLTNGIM
Chain of Phosphatidylinositol 4,5-bisphosphate 3-kinase catalytic subunit alpha isoform (Homo sapiens) (P42336 whole entry, canonical isoform): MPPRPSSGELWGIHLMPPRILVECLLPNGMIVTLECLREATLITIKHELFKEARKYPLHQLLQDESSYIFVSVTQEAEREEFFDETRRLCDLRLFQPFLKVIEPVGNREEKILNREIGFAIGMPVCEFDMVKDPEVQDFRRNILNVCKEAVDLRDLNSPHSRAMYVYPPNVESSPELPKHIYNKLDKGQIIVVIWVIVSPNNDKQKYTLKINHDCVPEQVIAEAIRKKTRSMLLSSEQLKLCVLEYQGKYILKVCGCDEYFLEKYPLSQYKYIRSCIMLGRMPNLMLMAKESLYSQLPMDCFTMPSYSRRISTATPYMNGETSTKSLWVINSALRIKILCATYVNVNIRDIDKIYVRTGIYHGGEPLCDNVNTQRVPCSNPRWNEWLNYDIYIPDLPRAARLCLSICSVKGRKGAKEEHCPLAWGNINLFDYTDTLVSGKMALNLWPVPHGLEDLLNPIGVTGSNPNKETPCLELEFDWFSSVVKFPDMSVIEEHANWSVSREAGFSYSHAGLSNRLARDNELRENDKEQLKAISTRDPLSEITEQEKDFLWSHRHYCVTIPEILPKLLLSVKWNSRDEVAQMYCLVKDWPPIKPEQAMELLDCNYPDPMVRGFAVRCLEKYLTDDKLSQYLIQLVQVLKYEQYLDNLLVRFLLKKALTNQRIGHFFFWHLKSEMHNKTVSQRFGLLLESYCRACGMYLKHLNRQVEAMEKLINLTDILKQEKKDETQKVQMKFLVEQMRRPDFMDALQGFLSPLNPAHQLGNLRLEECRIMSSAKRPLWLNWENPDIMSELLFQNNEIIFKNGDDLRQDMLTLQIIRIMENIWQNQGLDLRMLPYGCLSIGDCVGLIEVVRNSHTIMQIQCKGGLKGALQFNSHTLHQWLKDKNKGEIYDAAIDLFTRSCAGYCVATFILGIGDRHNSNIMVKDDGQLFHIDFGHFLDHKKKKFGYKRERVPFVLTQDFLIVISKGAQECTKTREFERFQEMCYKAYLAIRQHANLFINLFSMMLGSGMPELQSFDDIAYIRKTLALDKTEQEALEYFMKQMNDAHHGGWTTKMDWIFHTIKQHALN
Chain of Sphingosine kinase 1 (Homo sapiens) (Q9NYA1 whole entry): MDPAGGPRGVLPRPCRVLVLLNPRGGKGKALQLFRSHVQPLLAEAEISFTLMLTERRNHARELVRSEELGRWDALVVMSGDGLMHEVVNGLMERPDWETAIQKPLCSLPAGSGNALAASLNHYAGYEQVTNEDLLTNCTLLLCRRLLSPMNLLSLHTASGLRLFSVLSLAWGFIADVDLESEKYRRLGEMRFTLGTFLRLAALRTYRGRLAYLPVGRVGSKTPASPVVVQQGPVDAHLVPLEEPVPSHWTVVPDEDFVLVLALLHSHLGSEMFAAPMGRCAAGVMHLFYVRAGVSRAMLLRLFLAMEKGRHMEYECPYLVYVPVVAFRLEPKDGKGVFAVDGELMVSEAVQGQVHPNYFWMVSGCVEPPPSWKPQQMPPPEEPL

Row | SMILES | inhibition [1] | inhibition [2] | inhibition [3] | inhibition [4] | inhibition [5] | inhibition [6] | inhibition [7] | inhibition [8] | inhibition [9] | inhibition [10] | inhibition [11] | inhibition [12] | inhibition [13] | inhibition [14] | inhibition [15] | inhibition [16] | inhibition [17] | inhibition [18] | inhibition [19] | inhibition [20]
1 | N#Cc1c(NC(=O)CN2CCOCC2)sc2c1CCCC2 | 3.63% | -1.48% | 3.81% | 3.43% | 3.19% | 0.47% | 0.45% | 0.92% | -0.98% | 0.08% | -2.59% | 1.39% | -0.6% | 6.02% | 10.9% | 6.78% | 6.16% | 4.25% | 5.09% | 9.02%
2 | COc1ccc(-c2cc3c(N)ncnc3o2)cc1 | -1.89% | -1.58% | 1.06% | -1.98% | -0.52% | -0.57% | 0.07% | -0.47% | -0.47% | 9.34% | 0.27% | 0.92% | -0.08% | 4.9% | 14.2% | -1.6% | -3.79% | -0.63% | 6.4% | -2.31%
3 | O=C(Nc1n[nH]c2cc(-c3ccc(F)cc3)ccc12)C1CC1 | 2.53% | -1.78% | -2.19% | 5.93% | 9.6% | 7.39% | 10.8% | 3.38% | -2.55% | 2.17% | 0.32% | 0.15% | -0.37% | 2.04% | 0.79% | 4.81% | -0.71% | 4.46% | 2.08% | 4.25%
4 | Cc1cccc(Nc2ncc(-c3ccccc3)o2)c1 | 4.77% | -2.35% | 0.2% | 0.69% | -0.17% | 0.73% | 1.52% | 1.05% | 2.54% | 1% | 3.75% | 0.62% | -1.72% | 4.16% | 3.49% | 3.87% | 7.95% | 4.82% | 5.08% | 5.18%
5 | CCn1c(-c2nonc2N)nc2c(C#CC(C)(C)O)nc(OC[C@H](N)c3ccccc3)cc21 | 3.95% | -2.57% | -1.89% | 1.03% | 1.06% | 0.44% | 1.52% | -2.33% | 0.6% | 0.65% | 0.93% | -0.49% | 0% | 1.82% | 4.54% | 3.2% | 2.58% | 1.71% | 4.92% | 8.21%
6 | CNC(=O)c1cc(-c2ccc(F)cc2)cc(-c2ccc(S(=O)(=O)N3CCCC3)cc2)c1N | 2.47% | -2.58% | -1.56% | 2.34% | 1.39% | 0.79% | 1.11% | -2.09% | 1.93% | -0.85% | -1.82% | -0.5% | -0.63% | 15.5% | 3.05% | 7.04% | 4.67% | 5.48% | 5.18% | 2.88%
7 | c1ccc(COc2ccc(Nc3ncnc4ccc(-c5ccco5)cc34)cc2)cc1 | 0.69% | -1.86% | -1.65% | 0.06% | 2.59% | 3.33% | 4.52% | -1.76% | -1.04% | 1.84% | 0.95% | -2.53% | 1.35% | 1.23% | 4.42% | -5.49% | 0.49% | 1.07% | 0.01% | 4.51%
